Laboratory results: PubChem BioAssay (EPA / NIEHS)
Inconclusive results are not listed. The source made the active and inactive calls. Rule for the calls: active = hit-call score of the fitted dose curve at least 0.9, where 1 is the maximum; inconclusive = response in the unintended direction; inactive = score below 0.9.

test: Tanguay_ZF_120hpf_AXIS_legacy: (Legacy) Oregon State University Tanguay Lab 120 Hour Post-fertilization zebrafish Assay for Body Axis Malformation (AID 2283635);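 for AC50: potency for an increased fraction of larvae scored with body axis malformation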
Protocol: Tanguay_ZF_120hpf_legacy is a whole embryo, multiplexed endpoint assay using zebrafish larvae exposed for 120 hours post fertilization on a 96-well plate.Tanguay_ZF_120hpf_AXIS_legacy is one of one assay component(s) measured or calculated from the Tanguay_ZF_120hpf_legacy assay. It is designed to make measurements of zebrafish development as detected with brightfield microscopy of developing zebrafish embryos.Data from the assay component Tanguay_ZF_120hpf_AXIS_legacy was analyzed into 1 assay endpoints. This assay endpoint, Tanguay_ZF_120hpf_AXIS_legacy, was analyzed in the positive analysis fitting direction relative to DMSO as the negative control and baseline of activity. Using a type of morphology reporter, gain-of-signal activity can be used to understand changes in developmentals as they relate to the whole embryo. To generalize the intended target to other relatable targets, this assay endpoint is annotated to the zebrafish development intended target family, where the subfamily is body axis morphogenesis.
Zebrafish husbandry: Tropical 5D wild-type adult zebrafish were housed in at an approximate density of 1000 per 100 gallon tank at the Sinnhuber Aquatic Research Laboratory, Oregon State University, Corvallis, OR. Each tank was kept at standard laboratory conditions of 28C on a 14-h light/10-h dark photoperiod in fish water consisting of reverse osmosis water supplemented with a commercially available salt (Instant Ocean). Spawning funnels were placed into the tanks the night prior, and embryos were collected and staged. To increase bioavailability, the chorion was enzymatically removed using pronase (63.6mg/ml, >/= 3.5U/mg, Sigma-Aldrich: P5147) at 4 hours post fertilization (hpf) using a custom automated dechorionator.Chemical exposures: Six hpf dechorionated embryos were placed 1 embryo per well in a 96-well plate prefilled with 90 ul of EM using automated embryo placement systems (AEPS). Ten microliters of each row of dilution plate 2 was added to 2 exposure plates. The final DMSO concentration used was 0.64% (vol/vol). Thirty-two embryos were also exposed to 5uM trimethyltin chloride (positive control). Plates were sealed to prevent evaporation and foil covered to reduce light exposure and kept in a 28C incubator. Embryos were statically exposed until 120 hpf. At 24 hpf, embryos were assessed for photomotor response using a custom photomotor response analysis tool (PRAT) and for developmental toxicity endpoints (MO24: mortality at 24 hpf, DP: developmental progression, SM: spontaneous movement, and NC: notochord distortion). At 120 hpf, locomotor activity was measured using Viewpoint Zebralab and assessed for 18 endpoints. Zebrafish acquisition and analysis program (ZAAP), a custom program designed to inventory, acquire, and manage zebrafish data, was used to collect developmental endpoints as either present or absent (i.e., binary responses were recorded). If mortality occurred for an embryo (at either 24 or 120 hpf), the non-mortality endpoints were not measured.

| SMILES | outcome | AC50 |
| --- | --- | --- |
| O=c1n(Cl)c(=O)n(Cl)c(=O)n1Cl | inactive |  |
| Cc1cnc(C2=NC(C)(C(C)C)C(=O)N2)c(C(=O)O)c1 (stereo not given) | inactive |  |
| CS(=O)(=O)c1cc(C(F)(F)F)ccc1C(=O)c1cnoc1C1CC1 | inactive |  |
| COP(=S)(OC)SCn1nnc2ccccc2c1=O |  | 17.3 µM (active) |
| Clc1cccc(C(Cl)(Cl)Cl)n1 | inactive |  |
| COCC(C)N(C(=O)CCl)c1c(C)csc1C (stereo not given) |  | 27.3 µM (active) |
| CC(C)(C)C(=O)C(Oc1ccc(Cl)cc1)n1cncn1 (stereo not given) |  | 41.3 µM (active) |
| O=C(Nc1ccccc1-c1ccc(Cl)cc1)c1cccnc1Cl | inactive |  |
| Nc1cnn(-c2ccccc2)c(=O)c1Cl | inactive |  |
| CN/C(=N\[N+](=O)[O-])NCc1cnc(Cl)s1 | inactive |  |
| CC(C)N1C(=O)c2ccccc2NS1(=O)=O | inactive |  |
| CN=C=S | inactive |  |
| C=CCOC(=O)C(C)(C)OC(=O)c1cc(-n2c(=O)cc(C(F)(F)F)n(C)c2=O)ccc1Cl | inactive |  |
| O=P(O)(O)CCCl | inactive |  |
| COC(=O)c1c(C(F)F)nc(C(F)(F)F)c(C2=NCCS2)c1CC(C)C | inactive |  |
| CCSC(=O)N1CCCCCC1 | inactive |  |
| Clc1nc(Cl)nc(Nc2ccccc2Cl)n1 | inactive |  |
| CCCCC(C#N)(Cn1cncn1)c1ccc(Cl)cc1 (stereo not given) |  | 56 µM (active) |
| CCCN(CC)CC1COC2(CCC(C(C)(C)C)CC2)O1 (stereo not given) | inactive |  |
| C=C(C)CN(CC)c1c([N+](=O)[O-])cc(C(F)(F)F)cc1[N+](=O)[O-] | inactive |  |

| SMILES | outcome | AC50 |
| --- | --- | --- |
| CC1(C)CCC(=Cc2ccc(Cl)cc2)C1(O)Cn1cncn1 (stereo not given) | inactive |  |
| CC(C)Nc1nc(Cl)nc(NC(C)C)n1 | inactive |  |
| COC(=O)NS(=O)(=O)c1ccc(N)cc1 | inactive |  |
| CC1(C)C(C=C(Cl)Cl)C1C(=O)OC(C#N)c1cccc(Oc2ccccc2)c1 (stereo not given) |  | 1.23 µM (active) |
| CCN(CC)c1nc(C)cc(OP(=S)(OC)OC)n1 | inactive |  |
| COP(=S)(OC)Oc1ccc([N+](=O)[O-])c(C)c1 | inactive |  |
| O=C1C2CC=CCC2C(=O)N1SC(Cl)(Cl)Cl (stereo not given) | inactive |  |
| CCOc1nc(F)cc2nc(S(=O)(=O)Nc3c(Cl)cccc3Cl)nn12 | inactive |  |
| CSC(=O)c1c(C(F)F)nc(C(F)(F)F)c(C(=O)SC)c1CC(C)C | inactive |  |
| CCOc1nc(C(Cl)(Cl)Cl)ns1 | inactive |  |
| N#CN=C1SCCN1Cc1ccc(Cl)nc1 | inactive |  |
| Cn1c(-c2ccccc2)cc(-c2ccccc2)[n+]1C | inactive |  |
| CO/N=C(/C1=NOCCO1)c1ccccc1Oc1ncnc(Oc2ccccc2Cl)c1F |  | 5.15 µM (active) |
| Cc1nc(N(C)C)nc(OC(=O)N(C)C)c1C | inactive |  |
| COC(=O)NC(=S)Nc1ccccc1NC(=S)NC(=O)OC | inactive |  |
| CCNC(=O)NC(=O)C(C#N)=NOC |  | 46 µM (active) |
| CC1(C)C(C(=O)OC(C#N)c2cccc(Oc3ccccc3)c2)C1(C)C (stereo not given) | inactive |  |
| COc1cc(OC)nc(NC(=O)NS(=O)(=O)c2ncccc2OCC(F)(F)F)n1 | inactive |  |
| CCCCOCN(C(=O)CCl)c1c(CC)cccc1CC | inactive |  |
| CCNP(=S)(OC)O/C(C)=C/C(=O)OC(C)C (stereo not given) | inactive |  |
